Active and inactive are the calls of the source. Rule for the calls: active = hit-call score of the fitted dose curve at least 0.9, where 1 is the maximum; inactive = score below 0.9.
What was measured:
[1] = read-out: Tumor necrosis factor receptor superfamily member 6 (Homo sapiens) (UniProt P25445); experiment: LTEA_HepaRG_FAS: Life Technologies and Expression Analysis (LTEA) Assay for Fas cell surface death receptor (FAS) using HepaRG (AID 2283447); conditions: mRNA level, 48 h; actives raise or lower the signal
Procedure, shortened: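 Differentiated human HepaRG cells, pre-cultured 48 h, were exposed in duplicate for 48 h to 8-point half-log concentrations (top 100 uM, 0.5% DMSO) in serum-free induction medium; FAS mRNA measured by qRT-PCR, normalized to ACTB/GAPDH/POLR2A, bidirectional fit versus DMSO.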

[2] = read-out: Fatty acid synthase (Homo sapiens) (UniProt P49327); experiment: LTEA_HepaRG_FASN: Life Technologies and Expression Analysis (LTEA) Assay for Fatty Acid Synthase (FASN) using HepaRG (AID 2283448); conditions: mRNA level, 48 h; actives raise or lower the signal
Procedure, shortened: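 FASN expression changes, up or down relative to 0.5% DMSO, were measured by qRT-PCR in human HepaRG cells after 48 h treatment with chemicals at eight concentrations (half-log steps from 100 uM).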

[3] = read-out: Cyclin D2 (CCND2), CCND2 (gene 894); experiment: LTEA_HepaRG_CCND2: Life Technologies and Expression Analysis (LTEA) Assay for Cyclin D2 (CCND2) using HepaRG (AID 2283449); conditions: mRNA level, 48 h; actives raise or lower the signal;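 note: CCND2 transcript measured by TaqMan qRT-PCR and normalised to three housekeeping genes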
Procedure, shortened: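 Differentiated human HepaRG cells were exposed for 48 h in serum-free induction medium to eight half-log concentrations topping at 100 uM (0.5% DMSO vehicle). CCND2 mRNA was quantified by TaqMan qRT-PCR, normalised to ACTB, GAPDH and POLR2A, and fitted bidirectionally against DMSO.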

[4] = read-out: Cyclin Dependent Kinase Inhibitor 1A (CDKN1A), CDKN1A (gene 1026); experiment: LTEA_HepaRG_CDKN1A: Life Technologies and Expression Analysis (LTEA) Assay for Cyclin Dependent Kinase Inhibitor 1A (CDKN1A) using HepaRG (AID 2283450); conditions: mRNA level, 48 h; actives raise or lower the signal
Procedure, shortened: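 Differentiated human HepaRG cells, pre-cultured 48 h, were exposed in duplicate for 48 h in serum-free induction medium to eight half-log concentrations up to 100 uM (0.5% DMSO). CDKN1A mRNA was measured by qRT-PCR, normalized to ACTB/GAPDH/POLR2A, bidirectionally fitted versus DMSO.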

[5] = read-out: Cyclin D1 (CCND1), CCND1 (gene 595); experiment: LTEA_HepaRG_CCND1: Life Technologies and Expression Analysis (LTEA) Assay for Cyclin D1 (CCND1) using HepaRG (AID 2283451); conditions: mRNA level, 48 h; actives raise or lower the signal
Procedure, shortened: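 Differentiated human HepaRG cells in serum-free induction medium were exposed 48 h to eight half-log concentrations up to 100 uM in 0.5% DMSO; mRNA quantified by TaqMan qRT-PCR, normalized to ACTB, GAPDH, POLR2A, fitted bidirectionally versus DMSO.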

[6] = read-out: catalase (CAT), CAT (gene 847); experiment: LTEA_HepaRG_CAT: Life Technologies and Expression Analysis (LTEA) Assay for catalase (CAT) using HepaRG (AID 2283452); conditions: mRNA level, 48 h; actives raise or lower the signal
Procedure, shortened: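 Differentiated HepaRG cells in serum-free induction medium were dosed 48 h in duplicate, eight half-log concentrations from 100 uM in 0.5% DMSO. Transcript measured by TaqMan qRT-PCR, normalised to ACTB/GAPDH/POLR2A, fitted bidirectionally against DMSO.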

[7] = read-out: flavin-containing dimethylaniline monooxygenases 3 (FMO3), FMO3 (gene 2328); experiment: LTEA_HepaRG_FMO3: Life Technologies and Expression Analysis (LTEA) Assay for flavin-containing dimethylaniline monooxygenases 3 (FMO3) using HepaRG (AID 2283453); conditions: mRNA level, 48 h; actives raise or lower the signal
Procedure, shortened: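 Differentiated HepaRG cells in serum-free induction medium, exposed 48 h in duplicate to 8 half-log concentrations up to 100 uM in 0.5% DMSO. FMO3 mRNA by qRT-PCR, normalized to ACTB, GAPDH, POLR2A; bidirectional fit vs DMSO.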

[8] = read-out: Cytochrome P450 (CYP1A1), CYP1A1 (gene 1543); experiment: LTEA_HepaRG_CYP1A1: Life Technologies and Expression Analysis (LTEA) Assay for Cytochrome P450 (CYP1A1) using HepaRG (AID 2283454); conditions: mRNA level, 48 h; actives raise or lower the signal
Procedure, shortened: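 Differentiated HepaRG cells in serum-free induction medium were exposed in duplicate for 48 h to eight half-log concentrations up to 100 uM in 0.5% DMSO. CYP1A1 mRNA was quantified by TaqMan qRT-PCR, normalized to ACTB, GAPDH and POLR2A.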

[9] = read-out: CFLAR gene, CFLAR (gene 8837); experiment: LTEA_HepaRG_CFLAR: Life Technologies and Expression Analysis (LTEA) Assay for CFLAR gene using HepaRG (AID 2283455); conditions: mRNA level, 48 h; actives raise or lower the signal
Procedure, shortened: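 HepaRG cells were plated for 48 h, switched to serum-free induction medium, then exposed in duplicate for 48 h to 8 concentrations (top 100 uM, half-log steps, 0.5% DMSO). CFLAR mRNA was measured by qRT-PCR, normalized to ACTB, GAPDH and POLR2A.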

[10] = read-out: Forkhead box O1 (FOXO1), FOXO1 (gene 2308); experiment: LTEA_HepaRG_FOXO1: Life Technologies and Expression Analysis (LTEA) Assay for Forkhead box O1 (FOXO1) using HepaRG (AID 2283456); conditions: mRNA level, 48 h; actives raise or lower the signal
Procedure, shortened: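 Differentiated human HepaRG cells in serum-free induction medium were exposed in duplicate for 48 h to eight half-log concentrations (top 100 uM, 0.5% DMSO). FOXO1 mRNA was measured by TaqMan qRT-PCR, normalised to ACTB, GAPDH and POLR2A, and fitted bidirectionally against DMSO.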

[11] = read-out: growth arrest and DNA damage 45 (GADD45A), GADD45A (gene 1647); experiment: LTEA_HepaRG_GADD45A: Life Technologies and Expression Analysis (LTEA) Assay for growth arrest and DNA damage 45 (GADD45A) using HepaRG (AID 2283458); conditions: mRNA level, 48 h; actives raise or lower the signal
Procedure, shortened: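 Cells plated and cultured 48 h, switched to serum-free induction medium, then dosed for 48 h (100 uM top, half-log dilutions, 0.5% DMSO). RNA was isolated and transcript measured by Fluidigm qRT-PCR.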

[12] = read-out: Forkhead box O3 (FOXO3), FOXO3 (gene 2309); experiment: LTEA_HepaRG_FOXO3: Life Technologies and Expression Analysis (LTEA) Assay for Forkhead box O3 (FOXO3) using HepaRG (AID 2283459); conditions: mRNA level, 48 h; actives raise or lower the signal
Procedure, shortened: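 Differentiated human HepaRG cells in serum-free induction medium were exposed in duplicate for 48 h to eight half-log concentrations up to 100 uM in 0.5% DMSO. FOXO3 mRNA was quantified by qRT-PCR, normalized to ACTB, GAPDH and POLR2A, with bidirectional fitting versus DMSO.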

[13] = read-out: ABC Transporter (ABCB1), ABCB1 (gene 5243); experiment: LTEA_HepaRG_ABCB1: Life Technologies and Expression Analysis (LTEA) Assay for ABC Transporter (ABCB1) using HepaRG (AID 2283460); conditions: mRNA level, 48 h; actives raise or lower the signal
Procedure, shortened: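 Differentiated human HepaRG cells, plated 48 h then switched to serum-free induction medium, were exposed in duplicate to eight half-log concentrations up to 100 uM in 0.5% DMSO for 48 h. ABCB1 mRNA was measured by TaqMan qRT-PCR, normalized to ACTB/GAPDH/POLR2A.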

[14] = read-out: growth arrest and DNA damage 45 (GADD45B), GADD45B (gene 4616); experiment: LTEA_HepaRG_GADD45B: Life Technologies and Expression Analysis (LTEA) Assay for growth arrest and DNA damage 45 (GADD45B) using HepaRG (AID 2283461); conditions: mRNA level, 48 h; actives raise or lower the signal
Procedure, shortened: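 Differentiated HepaRG cells, plated 48 h then switched to serum-free induction medium, were exposed 48 h in duplicate to eight half-log concentrations from 100 uM in 0.5% DMSO; mRNA quantified by qRT-PCR, normalized to ACTB/GAPDH/POLR2A, bidirectional fit versus DMSO.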

[15] = read-out: ABC Transporter (ABCB11), ABCB11 (gene 8647); experiment: LTEA_HepaRG_ABCB11: Life Technologies and Expression Analysis (LTEA) Assay for ABC Transporter (ABCB11) using HepaRG (AID 2283463); conditions: mRNA level, 48 h; actives raise or lower the signal
Procedure, shortened: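 Differentiated human HepaRG cells were exposed for 48 h in serum-free induction medium to eight half-log concentrations up to 100 uM in 0.5% DMSO. ABCB11 mRNA was quantified by qRT-PCR, normalized to ACTB, GAPDH and POLR2A, and fitted bidirectionally versus DMSO.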

[16] = read-out: ABC Transporter (ABCC2), ABCC2 (gene 1244); experiment: LTEA_HepaRG_ABCC2: Life Technologies and Expression Analysis (LTEA) Assay for ABC Transporter (ABCC2) using HepaRG (AID 2283464); conditions: mRNA level, 48 h; actives raise or lower the signal
Procedure, shortened: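 HepaRG cells were plated 48 h, switched to serum-free induction medium, then exposed in duplicate for 48 h to 8 concentrations (top 100 uM, half-log steps, 0.5% DMSO). ABCC2 mRNA was measured by qRT-PCR normalized to ACTB/GAPDH/POLR2A; bidirectional fitting versus DMSO.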

[17] = read-out: Broad substrate specificity ATP-binding cassette transporter ABCG2 (Homo sapiens) (UniProt Q9UNQ0); experiment: LTEA_HepaRG_ABCG2: Life Technologies and Expression Analysis (LTEA) Assay for ABC Transporter (ABCG2) using HepaRG (AID 2283465); conditions: mRNA level, 48 h; actives raise or lower the signal
Procedure, shortened: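 Differentiated HepaRG cells in serum-free induction medium were exposed for 48 h, in duplicate, to eight half-log concentrations up to 100 uM in 0.5% DMSO. ABCG2 mRNA was measured by TaqMan qRT-PCR, normalized to ACTB, GAPDH and POLR2A, and fitted bidirectionally versus DMSO.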

[18] = CEETOX_H295R_PROG: CeeTox H295R High-throughput Steroidogenesis Assay for Progesterone (PROG) (AID 2283442); conditions: actives raise or lower the signal
Procedure, shortened: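 H295R human adrenal cells were prestimulated with 10 uM forskolin for 48 h, then exposed to test chemical (0.1% DMSO final) for 48 h. Medium progesterone was MTBE-extracted and quantified by HPLC-MS/MS, with bidirectional fitting against DMSO.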

[19] = read-out: ABC Transporter (ABCC3), ABCC3 (gene 8714); experiment: LTEA_HepaRG_ABCC3: Life Technologies and Expression Analysis (LTEA) Assay for ABC Transporter (ABCC3) using HepaRG (AID 2283462); conditions: mRNA level, 48 h; actives raise or lower the signal
Procedure, shortened: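 HepaRG cells in serum-free induction medium were exposed for 48 h in duplicate to 8-point half-log concentrations topping at 100 uM in 0.5% DMSO. ABCC3 mRNA was measured by qRT-PCR normalized to ACTB, GAPDH and POLR2A, with bidirectional fitting versus DMSO.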

Measured: AC50

Chain of Broad substrate specificity ATP-binding cassette transporter ABCG2 (Homo sapiens) (Q9UNQ0 whole entry, looked up): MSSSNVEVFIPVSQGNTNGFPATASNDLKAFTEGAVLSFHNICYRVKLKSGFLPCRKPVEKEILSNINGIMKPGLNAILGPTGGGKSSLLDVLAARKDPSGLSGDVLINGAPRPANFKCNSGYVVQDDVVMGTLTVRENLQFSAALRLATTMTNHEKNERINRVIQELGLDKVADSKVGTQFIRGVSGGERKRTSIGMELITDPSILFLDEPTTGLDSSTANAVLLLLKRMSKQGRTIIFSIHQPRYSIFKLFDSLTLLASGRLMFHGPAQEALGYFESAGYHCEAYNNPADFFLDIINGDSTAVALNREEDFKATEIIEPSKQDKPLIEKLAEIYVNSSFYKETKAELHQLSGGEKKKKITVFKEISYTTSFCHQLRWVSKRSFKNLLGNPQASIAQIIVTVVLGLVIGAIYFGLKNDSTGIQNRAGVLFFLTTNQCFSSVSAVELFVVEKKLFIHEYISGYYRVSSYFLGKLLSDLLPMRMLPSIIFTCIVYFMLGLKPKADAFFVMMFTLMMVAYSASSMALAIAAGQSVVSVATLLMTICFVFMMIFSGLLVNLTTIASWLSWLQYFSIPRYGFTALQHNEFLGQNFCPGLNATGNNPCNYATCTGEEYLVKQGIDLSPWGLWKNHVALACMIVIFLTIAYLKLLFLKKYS
Chain of Fatty acid synthase (Homo sapiens) (P49327 whole entry, looked up): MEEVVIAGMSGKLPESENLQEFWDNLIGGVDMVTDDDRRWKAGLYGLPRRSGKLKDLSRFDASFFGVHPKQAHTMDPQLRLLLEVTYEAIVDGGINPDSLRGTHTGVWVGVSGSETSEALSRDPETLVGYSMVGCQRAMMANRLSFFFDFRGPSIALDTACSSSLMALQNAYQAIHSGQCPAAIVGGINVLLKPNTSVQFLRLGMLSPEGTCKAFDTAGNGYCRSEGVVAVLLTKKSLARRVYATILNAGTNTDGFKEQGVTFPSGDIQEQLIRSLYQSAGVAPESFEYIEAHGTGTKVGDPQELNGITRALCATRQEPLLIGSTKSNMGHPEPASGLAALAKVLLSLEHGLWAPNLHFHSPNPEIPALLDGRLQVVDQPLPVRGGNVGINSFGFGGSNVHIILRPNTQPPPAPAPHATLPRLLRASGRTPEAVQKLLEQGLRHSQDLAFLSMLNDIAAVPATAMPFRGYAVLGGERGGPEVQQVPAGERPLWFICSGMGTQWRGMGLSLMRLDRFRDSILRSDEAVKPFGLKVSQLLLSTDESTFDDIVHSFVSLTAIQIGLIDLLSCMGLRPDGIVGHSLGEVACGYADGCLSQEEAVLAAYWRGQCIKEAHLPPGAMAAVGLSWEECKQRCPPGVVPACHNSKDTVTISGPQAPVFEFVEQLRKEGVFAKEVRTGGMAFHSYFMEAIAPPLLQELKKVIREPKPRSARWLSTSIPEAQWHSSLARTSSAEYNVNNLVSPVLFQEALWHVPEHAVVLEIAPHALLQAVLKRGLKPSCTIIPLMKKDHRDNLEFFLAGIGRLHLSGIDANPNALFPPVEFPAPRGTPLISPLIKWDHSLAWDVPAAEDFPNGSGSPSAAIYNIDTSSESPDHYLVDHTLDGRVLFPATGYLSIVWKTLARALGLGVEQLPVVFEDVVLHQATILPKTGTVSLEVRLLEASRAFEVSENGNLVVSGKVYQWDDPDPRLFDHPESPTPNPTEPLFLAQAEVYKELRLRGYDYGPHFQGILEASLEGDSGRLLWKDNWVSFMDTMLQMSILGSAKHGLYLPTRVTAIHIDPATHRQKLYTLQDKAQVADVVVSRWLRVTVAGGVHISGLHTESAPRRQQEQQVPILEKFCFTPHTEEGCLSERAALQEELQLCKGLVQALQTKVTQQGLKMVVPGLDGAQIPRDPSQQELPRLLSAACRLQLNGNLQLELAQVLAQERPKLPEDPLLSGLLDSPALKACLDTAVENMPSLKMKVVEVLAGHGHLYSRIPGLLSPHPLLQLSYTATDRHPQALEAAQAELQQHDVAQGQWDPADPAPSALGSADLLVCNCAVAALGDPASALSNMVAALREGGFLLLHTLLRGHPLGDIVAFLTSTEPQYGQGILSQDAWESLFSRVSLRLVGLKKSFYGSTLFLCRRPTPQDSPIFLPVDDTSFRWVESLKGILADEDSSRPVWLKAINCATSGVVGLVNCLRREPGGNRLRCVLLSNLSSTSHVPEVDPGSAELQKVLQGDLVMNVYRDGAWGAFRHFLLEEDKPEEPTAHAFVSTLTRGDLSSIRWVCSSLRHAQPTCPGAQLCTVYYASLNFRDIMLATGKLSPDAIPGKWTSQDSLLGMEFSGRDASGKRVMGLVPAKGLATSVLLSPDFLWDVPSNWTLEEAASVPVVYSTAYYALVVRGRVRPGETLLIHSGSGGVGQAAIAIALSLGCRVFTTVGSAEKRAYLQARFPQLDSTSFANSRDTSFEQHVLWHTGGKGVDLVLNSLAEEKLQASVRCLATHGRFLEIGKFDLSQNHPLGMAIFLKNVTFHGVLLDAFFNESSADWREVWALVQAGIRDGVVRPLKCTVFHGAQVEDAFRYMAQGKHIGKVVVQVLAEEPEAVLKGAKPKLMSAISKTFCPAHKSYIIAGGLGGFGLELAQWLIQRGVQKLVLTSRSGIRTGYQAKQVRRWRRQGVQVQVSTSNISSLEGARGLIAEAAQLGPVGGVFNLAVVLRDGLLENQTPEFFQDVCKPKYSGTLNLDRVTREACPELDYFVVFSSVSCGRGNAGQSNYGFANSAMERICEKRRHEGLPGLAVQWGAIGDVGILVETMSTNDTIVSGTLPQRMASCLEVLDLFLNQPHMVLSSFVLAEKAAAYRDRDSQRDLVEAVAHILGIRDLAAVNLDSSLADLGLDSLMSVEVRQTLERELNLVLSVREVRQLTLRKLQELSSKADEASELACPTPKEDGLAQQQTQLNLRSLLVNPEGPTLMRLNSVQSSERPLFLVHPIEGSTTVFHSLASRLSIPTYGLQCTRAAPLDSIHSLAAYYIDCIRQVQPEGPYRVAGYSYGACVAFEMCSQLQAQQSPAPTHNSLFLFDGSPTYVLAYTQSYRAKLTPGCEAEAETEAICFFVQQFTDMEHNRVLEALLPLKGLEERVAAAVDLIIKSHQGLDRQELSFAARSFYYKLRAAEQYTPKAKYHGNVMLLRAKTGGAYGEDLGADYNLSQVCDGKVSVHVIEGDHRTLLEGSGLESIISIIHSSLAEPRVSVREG

CCCCOC(=O)[C@@H](C)Oc1ccc(Oc2ccc(C#N)cc2F)cc1
active: [8] 23.3 µM
not listed: [18] | [19]
inactive: all other assays above

O=C(O)c1cc(Oc2ccc(C(F)(F)F)cc2Cl)ccc1[N+](=O)[O-]
active: [8] 50 µM | [13] 50 µM | [16] 50 µM | [17] 2.98 µM
not listed: [11] | [14] | [19]
inactive: all other assays above

C#CCC1=C(C)C(OC(=O)C2C(C=C(C)C)C2(C)C)CC1=O (centres undefined)
active: [8] 49.8 µM | [16] 19.6 µM | [17] 9.87 µM
not listed: [14] | [19]
inactive: all other assays above

CNc1cnn(-c2cccc(C(F)(F)F)c2)c(=O)c1Cl
active: [2] 18 µM | [7] 38.8 µM | [12] 31.1 µM | [13] 74.9 µM | [14] 50 µM | [15] 20.1 µM | [17] 17.4 µM
not listed: [8] | [19]
inactive: all other assays above

CCc1cccc(C)c1N(C(=O)CCl)C(C)COC (centres undefined)
not listed: [8] | [14]
inactive: all other assays above
